PubChem BioAssay (Tox21)
Activity calls are given as the source filed them. The call rests on the fitted dose curve; in most records, active means well fitted curve in the direction sought with a large enough effect in the repeat runs; inconclusive means weak or mixed curves; inactive means flat fitted curve, though single readings scatter.

Experiment: qHTS assay to test for compound auto fluorescence at 590 nm (red) in HEK293 cells (AID 720679)
Settings: red autofluorescence 540/590 nm; series mostly up to 91.3 µM; fluorescence, % of fluorescent control: at the top concentration
Text: National Center for Advancing Translational Sciences [NCATS]
NIH Chemical Genomics Center [NCGC]
U.S. Environmental Protection Agency [EPA]
National Institutes of Environmental Health Sciences [NIEHS]
National Toxicology Program [NTP]
U.S. Food and Drug Administration [FDA]
Compound auto fluorescence often interferes with screening of the compound library against various biological targets and signaling pathways. Some of these compounds may have fluorophoric properties. Such properties may interfere with the assay outputs resulting in false positives and/or negatives. To decrease such complications and ensure the compound activities are relevant in terms of biological response, the Tox21 10K compound library was screened for auto fluorescence.
From the fluorophores used as reporter signals in our screening assays, the auto fluorescence equivalencies of compounds against three fluorophores have been evaluated: Triamterene, Fluorescein and Rose Bengal sodium for blue, green and red fluorescence, respectively. The fluorescence intensities were measured using Excitation/Emission wavelengths at 405/460nm, 485/535nm and 540/590nm for blue, green and red labels, respectively. This assay includes the red fluorescence data.
Tox21 Assay Protocol Summary:
2,000 HEK293 cells in 5 uL of culture medium containing 10% dialyzed FBS per well were dispensed into black wall/clear bottom 1536-well plates using a Multidrop Combi Dispenser (Thermo Scientific). The assay plates were incubated for 4-5 hr at 37C to allow cell attachment to the well bottom, followed by the transfer of 23 nL compound or DMSO vehicle by a pintool work station (Kalypsys, San Diego, CA). After the assay plates were incubated overnight at 37C and 5% CO2, fluorescence intensities in the assay plates were measured by an Envision (PerkinElmer, Shelton, CT) plate reader using three labels for measuring blue, green and red fluorescence at […] 460, 535 and 590nm respectively.
On the % scale 0 is the no-effect control and ±100 the full control effect.

SMILES | fluorescence, % of fluorescent control | outcome
CO[C@@]1(NC(=O)CSCC#N)C(=O)N2C(C(=O)O)=C(CSc3nnnn3C)CS[C@@H]21 | -0.345% [at 46 µM] (inactive) | 
CC(C)Nc1nc(N)nc(Cl)n1 | 0.0401% (inactive) | 
Cc1c(C(=O)NCCO)[n+](=O)c2ccccc2n1[O-] | -0.963% [at 46 µM] (inactive) | 
FC(F)(F)C(Cl)(Cl)Cl | 0.604% (inactive) | 
O=C1CCC(C2CCCCC2)CC1 | -0.761% (inactive) | 
CCOC(=O)CS | -0.008% [at 95.7 µM] (inactive) | 
C[C@@H]1CN(c2c(F)c(F)c3c(=O)c(C(=O)O)cn(C4CC4)c3c2F)C[C@H](C)N1 | -0.816% [at 46 µM] (inactive) | 
CC1(C)O[C@@H]2C[C@H]3[C@@H]4CCC5=CC(=O)CC[C@]5(C)[C@@]4(F)[C@@H](O)C[C@]3(C)[C@]2(C(=O)CCl)O1 | -0.0534% [at 18.6 µM] (inactive) | 
CC(=O)Nc1ccc(C)c(Cl)c1 | -0.764% (inactive) | 
CCOC(=O)COc1ccc2c(c1)CC(NCC(O)c1cccc(Cl)c1)CC2 (stereo not given) | -0.0037% (inactive) | 
COC(=O)N[C@H](C(=O)N[C@@H](Cc1ccccc1)[C@@H](O)CN(Cc1ccc(-c2ccccn2)cc1)NC(=O)[C@@H](NC(=O)OC)C(C)(C)C)C(C)(C)C | 0.306% [at 46 µM] (inactive) | 
O=C(CC(=O)C(F)(F)F)c1ccccc1 | 0.273% [at 95.7 µM] (inactive) | 
ClC(Cl)Cl |  | inactive
O=C1N(c2ccccc2)c2ccccc2C1(Cc1ccncc1)Cc1ccncc1 | 0.114% [at 46 µM] (inactive) | 
OCCN(CCO)c1ccccc1 | -0.157% (inactive) | 
CCCNC(C)(C)COC(=O)c1ccccc1 | 0.008% [at 46 µM] (inactive) | 
O=C(C(Cl)Cl)N1CCOC12CCCCC2 | 0.0525% (inactive) | 
Oc1ccccc1C=NCc1ccccc1 | 0.0122% [at 46 µM] (inactive) | 
CC(=O)OC(C)OC(C)=O | 0.556% [at 95.7 µM] (inactive) | 
CCN(O)CC | -0.0813% (inactive) | 

SMILES | fluorescence, % of fluorescent control | outcome
OCCN(CCO)CCN(CCO)CCO | -0.236% (inactive) | 
Cc1nc(-c2ccccn2)ncc1C(=O)Nn1cc(C)c2cc(F)ccc21 | 0.109% (inactive) | 
CC1=C2[C@H](/C=C(\C)C(=O)O)CC[C@@H](C)[C@H]2CC1 | 0.342% [at 95.7 µM] (inactive) | 
NC(Cc1ccc(F)cc1)C(=O)O (stereo not given) | 0.0934% [at 3.72 µM] (inactive) | 
O=[N+]([O-])c1nccn1CO[C@@H](CO)[C@H](O)CO | -0.692% [at 46 µM] (inactive) | 
O=Cc1ccc(F)c(Br)c1 | -0.337% (inactive) | 
Nc1ccc(Oc2ccc(N)c(N)c2)cc1 | 0.117% (inactive) | 
CCc1nnc(NS(=O)(=O)c2ccc(N)cc2)s1 | 0.0888% [at 46 µM] (inactive) | 
Cc1cc(NS(=O)(=O)c2ccc(N)cc2)nc(C)n1 | -0.177% [at 46 µM] (inactive) | 
Cc1ccc(C=O)s1 | -0.0555% (inactive) | 
O=C1CCN(c2ccccc2)N1 | -0.0377% (inactive) | 
C=C(C)C(=O)OCCOP(=O)(O)O | -0.881% [at 95.7 µM] (inactive) | 
COc1cc(C)ccc1C(C)C | -0.939% (inactive) | 
Cn1cnc2c(F)c(Nc3ccc(Br)cc3Cl)c(C(=O)NOCCO)cc21 | -0.0249% [at 46 µM] (inactive) | 
C[C@@H](N)C(=O)O | 0.031% [at 46 µM] (inactive) | 
CC(C)=CCCC(C)CCOC=O (stereo not given) | -0.0374% (inactive) | 
CCCCC(CC)COC(=O)COc1cc(Cl)c(Cl)cc1Cl (stereo not given) | 0.0591% (inactive) | 
CCOc1ccc(NS(=O)(=O)c2ccc(N)cc2)nn1 | 0.439% [at 46 µM] (inactive) | 
C[C@]12C(=O)OC(=O)[C@H]1[C@H]1C=C[C@@H]2C1 | -0.382% (inactive) | 
COC(C)CCO (stereo not given) | 0.132% (inactive) | 
